Where “and” joins values, the source holds several entries; their conditions need not be identical. Equal entries are not always repeated. Results filed as inconclusive are left out. More than one record can exist for a structure, and the calls need not agree. Calls of active or inactive are those of the source.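 The calls were made as follows, unless noted: active = thallium flux through the channel raised or lowered by more than 3 SD from vehicle-only wells, actives on both sides; inactive = the rest.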

A short description of experiment [1]: signal quenchers or enhancers, Cy5 substrate/SSB – biochemical, NIH Clinical Collection, E. coli SSB, artefact control for HCV NS3 helicase inhibitor project (AID 743268; call rule not given here). The note with it: Cy5-oligo bound E. coli SSB, fluorescence interference.
For experiment [2], the system named is Aerobactin synthetase IucA (Klebsiella pneumoniae). Put plainly: inhibition of K. pneumoniae IucA enzyme – biochemical, Tocris library, absorbance (AID 1345561; call rule not given here;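 also: 100% = enzyme without compound and 0% = no enzyme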). The note with it: purified IucA enzyme assay, absorbance (OD) read-out; stronger effect = lower value;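 tested at 8 µM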.
Experiment [3] in a line: viability loss in pontine glioma line – cell-based, SU-DIPG-XIII, MIPE4.0, CellTiter-Glo, qHTS, dose response (AID 1347061; cut-off not given, nearly all actives have AC50 up to about 37 µM;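 also: cells exposed to compound for 48 hours before readout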). As to conditions: CellTiter-Glo ATP luminescence.
Experiment [4] in a line: viability loss in pontine glioma line – cell-based, SU-DIPG-IV, MIPE4.0, CellTiter-Glo, qHTS, dose response (AID 1347063; cut-off not given, nearly all actives have AC50 up to about 30 µM;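 also: compound exposure lasted 48 hours before the viability readout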). The note with it: CellTiter-Glo ATP luminescence.
Experiment [5] is described as follows: growth inhibition of DIPG cells – cell-based, MIPE4.0 library, CellTiter-Glo luminescence, qHTS (AID 1347066; cut-off not given, nearly all actives have AC50 up to about 30 µM;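 also: cells exposed to compound for 48 hours before readout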). As to conditions: SU-DIPG-VI viability, CellTiter-Glo ATP luminescence.
Another experiment deals with F380Y/beta1. The experiment is described as follows: BK channel mutant inhibitors and activators – cell-based, U2OS BacMam, thallium flux, beta subunits, selectivity assay, profiling panel (AID 1259406).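 Also: initial slope of Thallos dye fluorescence rise after thallium is added; log ratio against the mean of 0.3% DMSO vehicle wells on the same plate.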 As to conditions: U2OS BacMam BK variants, at 30 µM.
Another experiment concerns F380Y/beta4. The description is as above. As to conditions: U2OS BacMam BK variants, at 30 µM.
Another experiment concerns R275C/beta4. The description is as above. As to conditions: U2OS BacMam BK variants, at 30 µM.
The subject of a further experiment is R275C/Slo1WT/beta2. Described as above. As to conditions: U2OS BacMam BK variants, at 30 µM.
Experiment [6] can be described thus: viability loss in pontine glioma line – cell-based, JHH-DIPG-1, MIPE4.0, CellTiter-Glo, qHTS, dose response (AID 1347062; cut-off not given, nearly all actives have AC50 up to about 27 µM). As to conditions: JHH-DIPG-1 viability, CellTiter-Glo ATP luminescence.
The nature of experiment [7]: growth inhibition of DIPG cells – cell-based, MIPE5.0 library, qHTS (AID 1347068; cut-off not given, nearly all actives have IC50 up to about 30 µM). As to conditions: SU-DIPG-XXV viability. (qHTS replaces the single test concentration by a dilution series.)
The nature of experiment [8]: GFP-Q80 aggregate reduction, neuronal-like cells, cell-based, NGF-treated PC12, GFPQ80 (AID 1614).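 Also: lower means fewer inclusions and 0 means no inclusions at all.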 The note with it: PC12 NGF-treated GFP-polyQ80 inclusion reduction.

`O=C(CCCN1CCC(O)(c2ccc(Cl)cc2)CC1)c1ccc(F)cc1`: the fluorescence ratio in experiment [1] is 0.91 (inactive). Moreover, the remaining activity (as a rule, the signal under treatment as a percentage of the control signal) in experiment [2] was 128% (inactive). In addition, the result in [3], in experiment [4] and in [5] was inactive. The log fold change Tl+ flux in the experiment with F380Y/beta1 was 0.0554 (inactive); in the experiment with F380Y/beta4 it was 0.0709 (inactive); in the experiment with R275C/beta4, -0.0662 (inactive); in the experiment with R275C/Slo1WT/beta2, -0.0319 (inactive).
Regarding `COCCCOc1ccnc(CS(=O)c2nc3ccccc3[nH]2)c1C` (stereo unspecified), the fluorescence ratio in experiment [1] is 0.94 (inactive). Besides, the result in experiment [3], in [6], in experiment [4], in experiment [5] and in [7] was inactive.
As for `CC1(C)[C@H](C(=O)O)N2C(=O)C[C@H]2S1(=O)=O`, the compound was called inactive in experiment [6], in [4] and in experiment [5].
As to `Clc1ccccc1CN1CCc2sccc2C1`, the compound was classed as inactive in experiment [3], in experiment [6], in experiment [5] and in [7]. Further, the log fold change Tl+ flux in the experiment with F380Y/beta1 is -0.0989 (active); with F380Y/beta4 it was -0.152 (active); with R275C/beta4, -0.0465 (inactive); in the experiment on R275C/Slo1WT/beta2 it was 0.00594 (inactive).
`O=C(O)c1cn(C2CC2)c2cc(N3CCNCC3)c(F)cc2c1=O` gave an inclusion score in [8] of 2. The result in [3], in experiment [6], in [5] and in experiment [7] was inactive.
Regarding `CC(C)c1c(C(=O)Nc2ccccc2)c(-c2ccccc2)c(-c2ccc(F)cc2)n1CC[C@@H](O)C[C@@H](O)CC(=O)O`, in experiment [7], the compound was classed as inactive.
On to `COc1ccc(-c2nc3ccc(C4=NNC(=O)CC4C)cc3[nH]2)cc1` (stereo unspecified), for which the compound was classed as inactive in [3], in experiment [6] and in [5].
On to `C[N+]1(C)CCC(OC(=O)C(O)(c2ccccc2)C2CCCC2)C1` (stereo unspecified), for which the fluorescence ratio in [1] is 1.05 (inactive) and 1.06 (inactive). For the same compound, the log fold change Tl+ flux in the experiment on F380Y/beta1 was 0.0124 (inactive) and -0.000209 (inactive); in the experiment with F380Y/beta4 it was -0.00589 (inactive) and 0.00112 (inactive); in the experiment on R275C/beta4, 0.0451 (inactive) and -0.0272 (inactive); with R275C/Slo1WT/beta2 it was 0.0815 (active) and 0.0504 (inactive).
Turning to `O=S(=O)(c1cccc2cnccc12)N1CCCNCC1`, the remaining activity in experiment [2] is 109% (inactive). The compound was called inactive in experiment [3], in experiment [6], in experiment [5] and in experiment [7].
In the case of `CC(C)(C(=O)O)c1ccc(C(O)CCCN2CCC(C(O)(c3ccccc3)c3ccccc3)CC2)cc1` (stereo unspecified), the fluorescence ratio in experiment [1] was 1.07 (inactive). The remaining activity in experiment [2] was 89.1% (inactive). The log fold change Tl+ flux in the experiment on F380Y/beta1 was -0.0158 (inactive); with F380Y/beta4, -0.0315 (inactive); with R275C/beta4, 0.0234 (inactive); in the experiment with R275C/Slo1WT/beta2 it was 0.0197 (inactive).
On to `NCCCC(O)(P(=O)(O)O)P(=O)(O)O`, for which the compound was classed as inactive in [3], in experiment [6] and in experiment [7].
Turning to `O=C(O)CCn1c2c(c3ccccc31)C[C@H](NS(=O)(=O)c1ccc(F)cc1)CC2`, the outcome in [3], in [6], in [5] and in [7] was inactive.
For `O=C(O)COCCN1CCN(C(c2ccccc2)c2ccc(Cl)cc2)CC1` (stereo unspecified), the remaining activity in experiment [2] is 109% (inactive). The compound was classed as inactive in experiment [3], in experiment [6], in experiment [4] and in [5]. The log fold change Tl+ flux in the experiment on F380Y/beta1 is 0.0627 (inactive); in the experiment on F380Y/beta4, 0.0511 (inactive); in the experiment on R275C/beta4 it was 0.0338 (inactive); with R275C/Slo1WT/beta2 it was -0.0639 (inactive).
For `CC(C)n1c(/C=C/[C@@H](O)C[C@@H](O)CC(=O)O)c(-c2ccc(F)cc2)c2ccccc21`, the fluorescence ratio in experiment [1] was 1.05 (inactive). Besides, the log fold change Tl+ flux is 0.0905 (inactive) with F380Y/beta1, 8.3e-05 (inactive) in the experiment with F380Y/beta4, 0.103 (inactive) in the experiment with R275C/beta4 and 0.0615 (inactive) with R275C/Slo1WT/beta2.
Turning to `CN1[C@@H]2CC(OC(=O)[C@H](CO)c3ccccc3)C[C@H]1[C@@H]1O[C@@H]12` (stereo partly specified), the fluorescence ratio in experiment [1] is 0.95 (inactive). Besides, the remaining activity in experiment [2] is 104% (inactive).
Consider `O=C(NCC1CCCCN1)c1cc(OCC(F)(F)F)ccc1OCC(F)(F)F` (stereo unspecified), for which the fluorescence ratio in [1] was 1.08 (inactive). Also, the remaining activity in experiment [2] was 117% (inactive). The outcome in [3], in experiment [5] and in experiment [7] was inactive.
Consider `Cc1ccc(/C(=C\CN2CCCC2)c2ccccn2)cc1`, for which, in experiment [8], the inclusion score turned out to be 2. Besides, in experiment [2], the remaining activity was 77.2% (inactive).
